The source made the active and inactive calls. How the source made its calls: active means hit-call score of the fitted dose curve at least 0.9, where 1 is the maximum; inactive means score below 0.9.
read-out: Heat shock 70 kDa protein 1 (HSPA1A), gene 3303; assay: LTEA_HepaRG_HSPA1A: Life Technologies and Expression Analysis (LTEA) Assay for Heat shock 70 kDa protein 1 (HSPA1A) using HepaRG (AID 2283502); details: mRNA level, 48 h; actives raise or lower the signal
Experimental: LTEA_HepaRG is a cell based, multiplexed-readout assay that uses HepaRG, a human liver cell line, with measurements taken at 48 hours after chemical dosing on a 96-well plate.LTEA_HepaRG_HSPA1A is one of 102 assay component(s) measured in the LTEA HepaRG cell culture assay. It is a marker of Oxidative Stress.Data from the assay component LTEA_HepaRG_HSPA1A was analyzed into 1 endpoint. This assay endpoint, LTEA_HepaRG_HSPA1A, was analyzed with bidirectional fitting relative to DMSO as the negative control and baseline of activity. Using a type of inducible reporter, measures of mRNA induction for gain or loss-of-signal activity can be used to understand regulation of transcription factor activity. To generalize the intended target to other relatable targets, this assay endpoint is annotated to the dna binding intended target family, where the subfamily is heat shock protein.
A total of 1060 chemcials from the ToxCast library were tested in eight-point concentration-response experiments. Cell culture and cytotoxicity assays were conducted at Thermo Fisher Scientific's Custom Services facility (Madison, WI). A single lot of human HepaRG cells (Thermo Fisher Scientific, Frederick, MD) was used for the cell culture experiments. 96-well format collagen type I coated plates of human HepaRG cells were prepared using established methods. Briefly, cryopreserved HepaRG cells were thawed, plated at a density of approximately 100,000 cells/well in HepaRG Thaw, Plate, and General Purpose media (HPRG770, Thermo Fisher Scientific), and incubated for 48 hours. 0.5% DMSO was selected as vehicle control to balance the requisite need of DMSO in HepaRG cultures to maintain differentiation (for example, baseline metabolism, proportions of hepatocytes vs. cholangiocytes), while enabling further hepatic receptor pathway activation (for example, PXR and CAR) in response to chemical exposure. 48 hours after plating, the culture medium was replaced with HepaRG Serum-Free Incudtion Media. Cells were exposed to each test chemical in duplicate and maintained in CO2 incubators for another 48 hours. Chemical plates were thawed to room temperature and 200x concentrations of treatment groups were prepared. 8-point conentration-reponse curves were made with the highest exposure at 100 uM, followed by half-log dilutions, all in 0.5% DMSO. Each test plate contained variouse controls, induction positive controls (1mM phenobarbital), cytotoxicity positive controls ([…] aflatoxin B1), vehicle controls (0.5% DMSO), and total lysis controls (0.5% DMSO). Cell morphology images were taken using an Essen IncuCyte FLR automated microscope, with six 96-well plates imaged in about 24 minutes. Images were captured and exported and JPEG files. Spent culture media was transfered to black-well plates for the LDH assay, and remaining media was sorted at -80 C for later use. Cells were treated with RLT buffer and frozen until shipped for gene expression analysis. Total RNA was isolated from the cell suspension in 75 uL of Buffer RLT (Qiagen, Germantown, MD 20874) by Quintiles/Expression Analysis (Durham, NC) using a custom isolation procedure. Total RNA from each plate well was transferred to a preamplification plate. Fluidigm's 96.96 Dynamic ArrayTM (Fluidigm, Amsterdam, the Netherlands) technology was used for gene expression analyses by quantitative reverse transcription polymerase chain reaction (qRT-PCR, performed by Quintiles/Expression Analysis, Durham, NC)89. Standard TaqManTM Assays (Applied Biosystems/ThermoFisher Scientific, Foster City, CA) were used to assess the expression of 93 genes selected based on their selectivity and sensitivity to important hepatic receptors known to be modulated by environmental chemicals; importance in human hepatocyte functionality; and hepatotoxicity. […]

Row | SMILES | AC50 | outcome
1 | CCCCCCCCCCCCOS(=O)(=O)O | 50 µM (active) | 
2 | N=C(N)c1ccc(OCCCCCOc2ccc(C(=N)N)cc2)cc1 | 26.5 µM (active) | 
3 | CCCCC=O |  | inactive
4 | CC(=O)Nc1ccc(O)cc1 |  | inactive
5 | CCCCCCCCCCCCCCC |  | inactive
6 | CCC(C)c1ccccc1O (stereo not given) |  | inactive
7 | O=C(CCCN1CCC(O)(c2ccc(Cl)cc2)CC1)c1ccc(F)cc1 | 74.3 µM (active) | 
8 | O=C(c1ccccc1)c1ccccc1 |  | inactive
9 | OCC(CO)(CBr)CBr |  | inactive
10 | CS(=O)(=O)c1ccc([C@@H](CC2CCCC2)C(=O)Nc2cnccn2)cc1Cl |  | inactive
11 | CCCCC(CC)C(=O)O (stereo not given) |  | inactive
12 | CCCCc1oc2ccccc2c1C(=O)c1cc(I)c(OCCN(CC)CC)c(I)c1 | 60 µM (active) | 
13 | Cc1[nH]nc2c1N=C(c1ccccc1Cl)c1cc([N+](=O)[O-])ccc1N2 |  | inactive
14 | O=C1NS(=O)(=O)c2ccccc21 |  | inactive
15 | CN(C)CCOC(c1ccccc1)c1ccccc1 |  | inactive

— PubChem BioAssay (EPA / NIEHS)
